Bioassay records as filed in PubChem.
Only some compounds are listed: those with a hit (about 12% of all), similar ones and a draw of the others.
m-calpain inh – blocks pig calpain II enzyme activity; purified calpain II, fluorogenic peptide substrate, 30 min; inhibition, % at 16 µM; 220,000 tested, 0.37% active; AID 1236;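 active = inhibition above about 50%, limit read from the data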
WT yeast gro inh – growth inhibition of WT yeast, mitochondrial fusion screen | mitochondrial fusion phenotypic screen, WT strain | inhibition, % at 10 µM | 190,000 tested, 2.1% active | AID 1362; in the data active = inhibition above about 58%; tested in S. cerevisiae
Lmaj promast – reduces viability of Leishmania major promastigotes | inhibition, % at 10 µM | resazurin fluorescence viability | 200,000 tested, 9% active; in the data active = inhibition above about 50%;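 note: promastigotes grown with compound for 44 hours at 28 °C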
ROMK mod – modulates human ROMK potassium channel activity. P48048. Tet-inducible ROMK, thallium flux fluorescence; actives lie on both sides. B-score at 10 µM. 130,000 tested, 2% active. AID 1918;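 active = signal ratio slope over the read window, or its plate-corrected B-score, at least 3 SD from the plate mean, either direction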;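 note: B-score of the F/F0 ratio slope over 7 to 12 s after thallium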
Cl transport mod – KCC2 (human) Cl- transport modulation; Q9H2X9; KCC2 cells, thallium flux FluoZin-2 fluorescence; B-score of Tl+ flux slope (higher = more flux/activation; lower = inhibition) at 10 µM; 190,000 tested, 2.2% active;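 active = thallium flux slope and its plate-corrected score both differing from the plate sample mean at a set confidence after two filtering rounds, in either direction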;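 note: slope of fluorescence scaled to starting intensity during 10 to 20 s after thallium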
Target sequence (Q9H2X9 whole entry, looked up): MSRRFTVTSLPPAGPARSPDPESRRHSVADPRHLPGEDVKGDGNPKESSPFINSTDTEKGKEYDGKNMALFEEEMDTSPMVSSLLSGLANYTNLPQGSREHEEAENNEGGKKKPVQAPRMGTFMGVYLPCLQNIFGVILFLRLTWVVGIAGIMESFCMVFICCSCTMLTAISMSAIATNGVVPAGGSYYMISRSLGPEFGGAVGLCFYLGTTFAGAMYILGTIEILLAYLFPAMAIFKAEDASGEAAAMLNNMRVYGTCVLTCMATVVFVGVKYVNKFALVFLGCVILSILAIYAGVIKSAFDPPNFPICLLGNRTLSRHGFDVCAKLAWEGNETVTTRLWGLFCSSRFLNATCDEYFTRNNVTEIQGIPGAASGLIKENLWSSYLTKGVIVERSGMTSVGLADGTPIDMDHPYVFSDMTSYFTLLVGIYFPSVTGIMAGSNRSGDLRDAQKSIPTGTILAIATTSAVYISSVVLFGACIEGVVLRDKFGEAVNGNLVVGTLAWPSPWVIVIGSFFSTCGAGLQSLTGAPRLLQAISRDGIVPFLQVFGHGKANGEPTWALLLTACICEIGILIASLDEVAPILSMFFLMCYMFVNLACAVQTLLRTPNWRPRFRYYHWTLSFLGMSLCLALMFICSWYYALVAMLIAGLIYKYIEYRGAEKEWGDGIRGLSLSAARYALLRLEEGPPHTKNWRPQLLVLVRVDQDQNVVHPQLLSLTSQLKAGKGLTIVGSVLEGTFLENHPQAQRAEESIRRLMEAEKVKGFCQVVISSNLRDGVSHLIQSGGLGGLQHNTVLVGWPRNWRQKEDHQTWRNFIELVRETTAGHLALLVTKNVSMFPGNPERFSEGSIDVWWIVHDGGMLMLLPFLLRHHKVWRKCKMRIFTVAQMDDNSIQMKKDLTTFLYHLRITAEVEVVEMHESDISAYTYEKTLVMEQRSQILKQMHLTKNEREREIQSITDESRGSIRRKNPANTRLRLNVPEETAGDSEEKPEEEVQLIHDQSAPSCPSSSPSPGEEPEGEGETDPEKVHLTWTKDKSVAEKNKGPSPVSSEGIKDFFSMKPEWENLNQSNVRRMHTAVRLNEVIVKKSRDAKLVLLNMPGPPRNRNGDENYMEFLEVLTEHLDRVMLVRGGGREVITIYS
Active calls of the source: *.

`CC(C)(C)OC(=O)NCCc1nnc(SCc2ccc(Cl)cc2Cl)o1` gave m-calpain inh 2, WT yeast gro inh 0, Lmaj promast 1 and Cl transport mod -0.0044.
For COc1ccc(Cl)cc1Nc1nc(-c2sc(NC(=O)CC(C)C)nc2C)cs1 the results were m-calpain inh -42, WT yeast gro inh -6, Lmaj promast 32 and Cl transport mod 0.071.
`O=C(c1ccc(CS(=O)(=O)c2cccc(C(F)(F)F)c2)o1)N1CCN(c2ccccn2)CC1` gave m-calpain inh -31, WT yeast gro inh 6, Lmaj promast 2 and Cl transport mod -0.44.
For CNS(=O)(=O)c1cnccc1N1CCN(c2cccc(Cl)c2)CC1 the results were m-calpain inh -35, WT yeast gro inh 1, Lmaj promast 100*, ROMK mod -0.68 and Cl transport mod -0.66.
Screening O=C(CNc1ccccc1)N/N=C/c1ccc([N+](=O)[O-])o1 returned m-calpain inh -5, WT yeast gro inh -1 and Lmaj promast 100*.
COc1cccc(OCC(O)CN2CCC(Cc3ccccc3)CC2)c1 (stereo not given) was read as m-calpain inh -3, WT yeast gro inh -2, Lmaj promast 95* and Cl transport mod -2.3.
`CCOC(=O)c1ccc(NC(=O)CCOc2ccccc2)cc1` gave m-calpain inh -32, Lmaj promast 84*, ROMK mod 1 and Cl transport mod -4.9.
Screening O=c1[nH]c(=O)n([C@H]2C[C@H](O)[C@@H](CO)O2)cc1F returned m-calpain inh -13, WT yeast gro inh -5, Lmaj promast 82* and Cl transport mod -1.9.
`C/C(N)=C(/C#N)C(=O)CSc1nc2cc(Cl)ccc2c(=O)n1-c1ccc(C)cc1` gave m-calpain inh 0, WT yeast gro inh 5, Lmaj promast 8 and Cl transport mod 8.7*.
For CS(=O)(=O)NCC(c1cccnc1)N1CCN(c2ccc(F)cc2)CC1 (stereo not given) the results were m-calpain inh 17, WT yeast gro inh 11 and Lmaj promast 45.
`CCOC(=O)N1CCC(N2CCCC(C(=O)c3cc(F)ccc3OC)C2)CC1` (stereo not given) gave m-calpain inh -53, WT yeast gro inh -8, Lmaj promast 82*, ROMK mod -0.49 and Cl transport mod 0.93.
For COc1ccc(/C=N/NC(=O)c2ccc(COc3ccccc3Cl)o2)c(OC)c1C the results were m-calpain inh 20, WT yeast gro inh -6, Lmaj promast 56*, ROMK mod -0.36 and Cl transport mod 0.1.
`CCN(CC)S(=O)(=O)c1ccc(N2CCCC2)c(NC(=O)Cc2ccccc2)c1` gave m-calpain inh -5 and Cl transport mod -0.96.
For CC(C)CC(=O)N1CCN(S(=O)(=O)c2ccc(Cl)cc2)CC1 the results were m-calpain inh 29, WT yeast gro inh 20, Lmaj promast -3, ROMK mod 0.0041 and Cl transport mod 0.049.
For O=C(NNC(=S)Nc1cccc(C(F)(F)F)c1)c1cccc(Cl)c1 the results were m-calpain inh -16, WT yeast gro inh 37, Lmaj promast -5 and Cl transport mod 5.8*.
`O=C(NCCCN1CCN(CCCNC(=O)c2cc([N+](=O)[O-])ccc2Cl)CC1)c1cc([N+](=O)[O-])ccc1Cl` gave m-calpain inh 24, WT yeast gro inh 13, Lmaj promast -5, ROMK mod -1.5 and Cl transport mod 2.4.
Screening CC(c1cccs1)N(Cc1ccco1)C(=O)Nc1ccc(Cl)c(Cl)c1 (stereo not given) returned m-calpain inh 25, WT yeast gro inh 64*, Lmaj promast 24 and Cl transport mod -1.2.
For COc1cc(SC#N)ccc1N=Cc1c(C)[nH]n(-c2ccc(C)cc2C)c1=O the results were m-calpain inh -44, WT yeast gro inh 24, Lmaj promast 56*, ROMK mod -2.5 and Cl transport mod 0.28.
For CN(CCn1ccnc1)Cc1cn(Cc2ccccc2)nc1-c1ccc2c(c1)OCO2 the results were m-calpain inh 0 and Cl transport mod -0.53.
For CCCOc1ccc(OCCOCCNCc2ccccc2)cc1 the results were m-calpain inh -16, WT yeast gro inh 14, Lmaj promast 98* and Cl transport mod 0.016.
For O=C(NCc1cccnc1)C1CCC(CNS(=O)(=O)c2ccc(Cl)cc2)CC1 (stereo not given) the results were m-calpain inh 55*, WT yeast gro inh -6, Lmaj promast -1 and Cl transport mod 0.12.
Screening COc1cccc(OCC(O)CN2CCOCC2)c1 (stereo not given) returned m-calpain inh -4, WT yeast gro inh -3, Lmaj promast 1 and Cl transport mod -0.27.
COc1ccc(NC(=O)N(CCC(C)C)C(C)c2ccccn2)c(OC)c1 (stereo not given) was read as m-calpain inh 3, WT yeast gro inh 6 and Lmaj promast 3.
For COC(=O)c1ccccc1NC(=S)NC(=O)COc1ccccc1 the results were m-calpain inh 46, WT yeast gro inh 6 and Lmaj promast -9.
For CCOC(=O)c1c(C)n(C)c2ccc(OCC(O)CN3CCCCCC3)cc12 (stereo not given) the results were m-calpain inh 4, WT yeast gro inh 13, Lmaj promast 98* and Cl transport mod 0.49.
Screening CC(C)CCC(C(=O)O)C(C)CC(=O)NNC(=O)c1ccco1 (stereo not given) returned m-calpain inh 20, WT yeast gro inh -8, Lmaj promast -10, ROMK mod 1 and Cl transport mod 1.
`Cc1nc(Nc2ncc3c(n2)CC(C)(C)CC3=O)nc2ccccc12` gave ROMK mod 0.63.
Screening CCC(C)Sc1nc2c(c(=O)[nH]1)C(c1cccs1)C1=C(CCCC1=O)N2 (stereo not given) returned m-calpain inh -90, WT yeast gro inh -8, Lmaj promast -2, ROMK mod -0.98 and Cl transport mod -3.
`Clc1ccc(C(c2ccccc2)N2CCNCC2)cc1` (stereo not given) gave m-calpain inh 8, WT yeast gro inh 45, Lmaj promast 46, ROMK mod -2.8 and Cl transport mod -0.009.
Screening COC(=O)c1cc(OC)c(OC)cc1NC(=S)N1CCN(C)CC1 returned m-calpain inh -18, WT yeast gro inh -19 and Lmaj promast 2.
Cc1cc(/C=C2\SC(=S)NC2=O)c(C)n1C was read as m-calpain inh 17, WT yeast gro inh 9 and Lmaj promast -9.
`Nc1nnc(SCc2ccccc2F)s1` gave m-calpain inh -24 and Cl transport mod -0.22.
Cc1ccc(NC(=O)C(C)NC(=O)OCc2ccccc2)cc1C (stereo not given) was read as m-calpain inh 10 and Cl transport mod 0.2.
